# Bioassay records as filed in PubChem.
# TDP1 cell noCPT: qHTS for Inhibitors of human tyrosyl-DNA phosphodiesterase 1 (TDP1): qHTS in cells in absence of CPT | DT40 Tdp1-/- hTDP1 cells, no CPT, ATP luminescence, 48 h | Potency, µM (series often up to 46.2 µM), for inactives: top-dose activity change, negative = growth inhibition, most hits filed as inhibitors | actives 15% (n = 420,000); also: potency is read from the fitted curve at half-maximal effect; nearly all actives have a fitted effect of over 55% in size
#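 Cells were dispensed at 400 per well, compounds added by pin tool, plates incubated ≥48 hr at 37 °C, then CellTiter-Glo added for 30 min at room temperature before luminescence reading. Line: DT40 Tdp1-/- complemented with hTDP1; camptothecin omitted.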
# ALOX12 inh: inhibitors of human 12S-lipoxygenase ALOX12 | purified 12hLO, xylenol orange hydroperoxide absorbance | Potency, µM (doses to about 108 µM), for inactives: at the highest dose activity change, negative = inhibition, actives largely listed as inhibitors | actives 1.1% (n = 580,000) | AID 1671190; also: potency is read from the fitted curve at half-maximal effect
# Target sequence (P18054 whole entry, looked up): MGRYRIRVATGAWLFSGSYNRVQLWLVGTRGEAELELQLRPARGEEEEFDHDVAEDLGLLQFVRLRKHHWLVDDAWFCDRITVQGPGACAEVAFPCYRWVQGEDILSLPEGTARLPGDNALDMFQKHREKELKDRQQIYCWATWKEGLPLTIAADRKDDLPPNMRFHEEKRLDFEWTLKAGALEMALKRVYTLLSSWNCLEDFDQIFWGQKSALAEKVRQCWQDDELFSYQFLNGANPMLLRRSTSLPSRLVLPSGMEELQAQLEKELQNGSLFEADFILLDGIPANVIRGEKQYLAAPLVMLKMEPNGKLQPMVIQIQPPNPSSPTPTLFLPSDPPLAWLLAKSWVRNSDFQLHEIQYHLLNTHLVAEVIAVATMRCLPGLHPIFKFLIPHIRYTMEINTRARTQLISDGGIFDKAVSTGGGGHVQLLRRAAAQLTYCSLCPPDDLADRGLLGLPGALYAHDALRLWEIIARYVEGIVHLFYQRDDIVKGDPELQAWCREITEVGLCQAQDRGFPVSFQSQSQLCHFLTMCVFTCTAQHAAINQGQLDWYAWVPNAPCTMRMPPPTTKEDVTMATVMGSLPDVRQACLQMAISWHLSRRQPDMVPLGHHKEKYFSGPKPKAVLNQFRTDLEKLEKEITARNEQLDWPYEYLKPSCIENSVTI
#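 Purified human 12hLO (150 nM final) in 25 mM Hepes, 0.01% Triton X-100, pH 7.0 was preincubated 15 min at room temperature with compound. Then 40 uM arachidonic acid was added, 30 min. Hydroperoxide was read by Fe-XO absorbance ratio 573/405 nm.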
# IL1B secr inh: inflammasome signaling inhibition, IL-1 beta readout; THP-1 LPS/ATP IL-1B secretion, AlphaLISA, 16 h; stronger effect = lower value; activity change, % at 57.5 µM; actives 4.7% (n = 360,000); AID 743279; in the data active = activity change below about -50%; inconclusive = mostly about -30% to -49%
#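 Secreted IL-1B measured by AlphaLISA bead assay after 16 h compound exposure of THP-1 cells; compounds (final up to 57.5 uM) added 1 h before LPS (250 ng/mL) and ATP (1.25 mM) stimulation; lower signal means less secretion.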
# HT1080 IDH1KD tx: toxicity to HT-1080 IDH1 knockdown cells (counter line) | HT-1080 IDH1 knockdown viability, ATP luminescence, 48 h | Potency, µM (doses to about 46.1 µM), for inactives: at the highest dose activity, negative = toxicity, hits mostly cytotoxic | actives 2% (n = 360,000);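 also: potency is read from the fitted curve at half-maximal effect; 0% = DMSO wells and -100% = cell-free medium wells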
#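 After a 2 h attachment period, IDH1KD HT-1080 cells took pin-transferred compound for 48 h at 37 °C; ATP-based luminescence after 10 min room-temperature reagent incubation reported viability.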
# DT40 TDP1 CPT: growth inhibition of DT40 Tdp1-/-;hTDP1 cells with camptothecin (screen for TDP1 inhibitors). chicken DT40 Tdp1-/-;hTDP1 cells + 20 nM CPT, ATP luminescence, 48 h. Potency, µM (series often up to 46.2 µM), for inactives: at the highest dose activity change, negative = growth inhibition, actives largely listed as inhibitors. actives 12% (n = 420,000). AID 686979; also: potency is read from the fitted curve at half-maximal effect; nearly all actives have a fitted effect of over 55% in size
#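 Chicken DT40 Tdp1-/- cells stably complemented with human TDP1 were seeded at 400 cells/well in medium containing 20 nM camptothecin, exposed to pin-transferred compounds, and grown at 37 °C for at least 48 hr. Viability was read as ATP luminescence.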
# HT1080-NT tox: kills 2HG-producing HT-1080-NT fibrosarcoma cells; HT-1080-NT fibrosarcoma viability, CellTiter-Glo ATP luminescence, 48 h; Potency, µM (titrated, usually from 46.1 µM), without a hit: at the top dose activity, negative = less viability, hits mostly cytotoxic; actives 1.6% (n = 360,000);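 also: NT is the 2HG producing partner of a matched IDH1 knockdown line; potency is read from the fitted curve at half-maximal effect; 0% = DMSO-treated cells and -100% = media-only wells without cells; nearly all actives have a fitted effect of over 55% in size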
#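 HT-1080-NT; 750 cells/well; 5% FBS RPMI; 48 h compound, 37 degrees C; CellTiter-Glo luminescence; curve fitting and curve-class assignment.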
# * hit, by the source's call; ? = inconclusive; . = no result given; [ ] = dose if it differs, or a comment. This excerpt belongs to a sample that is enriched for hits. Unless noted, calls follow the shape of the dose curve; as a rule, active = well fitted curve in the direction sought with a large enough effect; inconclusive = small, poorly fitted or top-dose-only effect, or another doubt; inactive = no such curve, though single readings can be large; an effect the other way counts as inactive or inconclusive. Unless noted, % is scaled to controls: 0 for no effect and ±100 for the full control effect.
SMILES,TDP1 cell noCPT,ALOX12 inh,IL1B secr inh,HT1080 IDH1KD tx,DT40 TDP1 CPT,HT1080-NT tox
CC(=O)N1CCN(c2ncnc3c2c(-c2ccccc2)cn3-c2cccc(C)c2)CC1,.,-12%,.,.,.,.
O=C(N/N=C(\c1ccccc1)c1cccnc1)c1ccc(O)cc1,13%,-9%,-12,8%,-17%,5%
O=C1CCN(S(=O)(=O)c2ccccc2)CCCN(C(=O)CN2CCCC2=O)CCN1,.,50%,.,.,.,.
Cn1cc(C(=O)N/N=C/C(Br)=C\c2ccccc2)ccc1=O,2.9µM*,0%,-98*,-28%,2.3µM*,-9%
Cc1cc(Oc2ccccc2)nc(SCC(=O)Nc2ccc(Cl)c(Cl)c2)n1,18µM*,-14%,-8,-22%,?,-12%
COc1ccc(/C=C/C(=O)c2ccc(O)cc2O)cc1OC,15µM*,.,.,.,?,.
COc1ccc(NC(=O)C2(C)CCN2Cc2cccc(OC)c2OC)cc1OC (configuration not stated),16µM*,3%,0,-1%,?,5%
CN(CC1CCOCC1)C(=O)C1CCCC1,.,19%,.,.,.,.
Cc1cc(C(=O)N2CCCCC2c2noc(COc3ccc(F)cc3)n2)n[nH]1 (configuration not stated),.,19%,.,.,.,.
CCOc1ccc(S(=O)(=O)Nc2cc(OC)ccc2OC)cc1,0.33µM*,3%,-4,?,0.37µM*,0.18µM*
Oc1ccc2ccccc2c1C=NC12CN3CCN(CN(C3)C1)C2,?,8%,25,-5%,13µM*,-2%
COc1ccc(OCC(=O)Sc2ccc(C)cc2)cc1,23µM*,-23%,-18,-6%,?,0%
O=C(N/N=C\c1ccc(CNS(=O)(=O)c2ccc(Cl)cc2)o1)C(=O)Nc1ccc(Oc2ccccc2)cc1,6.5µM*,-12%,4,-1%,2.9µM*,2%
COc1cc2c3c(c1)c(C1=NC(=S)NC1=O)c(O)n3C(C)(C)C=C2C,-13%,0%,-16,25%,-26%,11%
CCN(CC)S(=O)(=O)c1ccc(C(=O)Nc2nnc(NC(=S)Nc3ccccc3)s2)cc1,23µM*,?,5,?,?,-25%
Cc1ccccc1OCCn1cc(C(=S)N2CCCC2)c2ccccc21,?,?,-6,-14%,?,-27%
COc1ccc(Sc2nnc(Cc3ccccc3)c3ccccc23)cc1,?,?,.,?,?,-11%
O=C1C(CN2CCCC2)CCCC1CN1CCCC1 (configuration not stated),0.52µM*,-3%,-8,?,0.52µM*,7%
CC(C)c1nc2ccc(C(=O)NCc3ccccc3Br)cc2o1,16µM*,-12%,.,.,?,.
COc1ccc(OC)c(-c2csc(NC(=O)C3COc4ccccc4O3)n2)c1 (configuration not stated),16µM*,-44%,-12,3%,?,1%
CCCCNS(=O)(=O)c1ccc(NC(=O)Cc2ccc(OC)cc2)cc1,7.3µM*,12%,36,-9%,13µM*,-1%
O=C1NC(Cc2ccccc2)C(=O)N1Cc1ccccc1 (configuration not stated),-18%,-17%,-7,10%,4%,9%
O=C(NC[C@H]1O[C@@H](CO)[C@@H](O)[C@H]1N1CCN(c2ccccn2)CC1)Nc1ccc(F)cc1F,.,10µM*,.,.,.,.
CC(C)Cc1nc(N2CCN(C(=O)C(=O)NCCc3ccccc3)CC2)c(C#N)c2c1CCCC2,.,-3%,.,.,.,.
Oc1ccccc1N=Cc1c(O)ccc2ccccc12,-17%,-14%,35,18µM*,?,?
SMILES,TDP1 cell noCPT,ALOX12 inh,IL1B secr inh,HT1080 IDH1KD tx,DT40 TDP1 CPT,HT1080-NT tox
COc1ccc(S(=O)(=O)NCC(c2cccnc2)N2CCN(c3ccccc3OC)CC2)cc1C (configuration not stated),?,-3%,-28,-1%,?,-3%
Cc1cc(Br)ccc1OCCn1ccnc1,-26%,0%,-25,1%,-8%,-2%
COC(=O)c1ccccc1NC(=O)CN1CCC(NC(=O)c2ccc(C)cc2)CC1,26µM*,0%,16,7%,?,1%
CCOC(=O)N1CCC(NC(=O)C2CCN(c3nc(-c4ccc(OC)cc4)no3)CC2)CC1,4.1µM*,0%,11,-4%,?,7%
Cc1cccc(CC(=O)N2CCCCC2c2n[nH]c(C)n2)c1 (configuration not stated),.,5%,.,.,.,.
Cc1ccccc1CN1CC2(COCC1=O)CN(c1ccccc1)C2,.,-12%[176 µM],.,.,.,.
COc1ccc(C2=C(C)C(=NCCCN3CCN(c4cc(C)ccc4C)CC3)NS2(=O)=O)cc1,-103%,?,.,.,4.6µM*,.
COc1ccccc1-c1nc(C(=O)NCc2cccnc2)n2ccncc12,.,30%,.,.,.,.
CCCOc1ccc(NC(=O)CC2C(=O)N(c3cccc(OC)c3)C(=O)N2Cc2cccs2)cc1 (configuration not stated),21µM*,-29%,.,.,?,.
COc1nccc(N2CCC(CC(=O)NCc3cccc(OC)c3OC)CC2)n1,.,9%,.,.,.,.
O=C(C[C@H]1CC[C@@H]2[C@H](COC[C@@H](O)CN2Cc2ccc(Cl)cc2)O1)NCCc1ccccc1,?,?,-11,-1%,-28%,-2%
CN1CCN(CCCNC(=O)c2ccc3c(c2)N(Cc2ccccc2)CCS3)CC1,?,56%,-27,-4%,21µM*,-16%
O=C(NC(c1ccccc1)c1ccccc1)c1ccc(Br)o1,?,7%[57.4 µM],-9,0%,?,-4%
CCN1c2cc(C(=O)Nc3ccc(OC)cc3OC)ccc2C(=O)N2CCCCC21 (configuration not stated),.,18%,.,.,.,.
CCN1C(=O)[C@@H]2[C@@H](c3ccc(-c4ccc5c(c4)OCO5)cc3)N3CCCC[C@@]3(C(=O)OC)[C@@H]2C1=O,21µM*,-12%,-3,3%,15µM*,0%
